Screening results: PubChem BioAssay, National Center for Advancing Translational Sciences (NCATS)
The list is not random: actives were taken first. Their share in the collection is about 7.3%.
Rab9 promoter act = qHTS Assay for Rab9 Promoter Activators | Huh7 Rab9 promoter-luciferase reporter, luminescence, 24 h | Potency, µM (titrated, usually from 9.22 µM), for the others: at the highest dose activation, negative = inhibition, most hits filed as activators | actives 2.8% (n = 320,000); note: % of control where 0% means no effect; nearly all actives have a fitted effect of over 60% in size
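Steps: seed 1500 Huh7 Rab9-luc cells per well, rest 2 h at 37 °C; add compound in DMSO; incubate 24 h; add luciferase reagent, 10 min ambient; read luminescence.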
NPC1 promoter act = qHTS Assay for NPC1 Promoter Activators; Potency, µM (doses to about 9.22 µM), for inactives: at the top dose activation, actives largely listed as activators; actives 2.4% (n = 320,000); AID 485313, 2010; Huh7 NPC1 promoter luciferase reporter, 24 h; note: % of control where 0% means no effect; nearly all actives have a fitted effect of over 60% in size
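Cells: Huh7 expressing luciferase under the NPC1 promoter, 1500/well. Seeded 2 h, compound added, incubated 24 h at 37 °C. Luciferase reagent, 10 min ambient, then luminescence.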
ELG1 genotoxic = qHTS screen for small molecules that induce genotoxicity in human embryonic kidney (HEK293T) cells expressing luciferase-tagged ELG1; HEK293T ELG1-luciferase reporter, luminescence, 16 h; Potency, µM (top dose mostly 46 µM), for the others: at the highest dose activity change, positive = activation, most hits filed as activators; actives 1.3% (n = 330,000); AID 504466, 2011; note: % of control where 0% means no effect; nearly all actives have a fitted effect of over 60% in size
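ELG1-luciferase HEK293T cells, 2,000/well; compound pinned in; 16 hr, 37 °C, 5% CO2; ONE-Glo, 30 min RT; luminescence on CCD imager.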
SMN2 splice enh = qHTS Assay for Enhancers of SMN2 Splice Variant Expression; actives 2.8% (n = 210,000); HEK293 SMN2-luciferase splicing reporter, luminescence, 30-36 h; AID 1458, 2008; Potency, µM (series often up to 46.1 µM), for inactives: at the highest dose activity change, positive = activation, actives largely listed as activators; note: % of control where 0% means no effect; nearly all actives have a fitted effect of over 55% in size
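qHTS luciferase splicing reporter: luminescence rises when SMN2 exon 7 is included in transfected HEK293 cells. Compound exposure lasted 30-36 h at 37C, with 4.5 mM final sodium butyrate as control, followed by a ONE-Glo read.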
KinaseGlo FLuc = Counterscreen for Luciferase (Kinase-Glo TM) Inhibition; Potency, µM (series often up to 38.3 µM), without a hit: top-dose activity change, negative = inhibition, most hits filed as inhibitors; Luciferin 4-monooxygenase (Photuris pensylvanica), Q27757; Kinase-Glo luciferase, ATP luminescence, 8 min; actives 0.28% (n = 200,000); note: % is set by controls: 0 for no effect and ±100 for the full control effect; nearly all actives have a fitted effect of over 60% in size
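Luminescence was the read-out, taken after 8-minute incubation at ambient temperature. Luciferase turned over luciferin with 10 uM ATP in imidazole pH 7.2 buffer containing KCl, MgCl2, Tween 20 and BSA.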
FLuc modulator = qHTS profiling assay for firefly luciferase inhibitor/activator using purifed enzyme and Km concentrations of substrates (counterscreen for miR-21 project) | Luciferin 4-monooxygenase (Photinus pyralis), P08659 | purified FLuc, Km substrates, luminescence inhibition | Potency, µM (highest dose often 57.5 µM), inactives show at the highest dose activity change, negative = inhibition, actives largely listed as inhibitors | actives 6.9% (n = 360,000) | AID 588342, 2011;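 note: plate controls were vehicle for no effect and reference inhibitor for full effect; nearly all actives have a fitted effect of over 55% in size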
Target sequence (P08659 whole entry, looked up): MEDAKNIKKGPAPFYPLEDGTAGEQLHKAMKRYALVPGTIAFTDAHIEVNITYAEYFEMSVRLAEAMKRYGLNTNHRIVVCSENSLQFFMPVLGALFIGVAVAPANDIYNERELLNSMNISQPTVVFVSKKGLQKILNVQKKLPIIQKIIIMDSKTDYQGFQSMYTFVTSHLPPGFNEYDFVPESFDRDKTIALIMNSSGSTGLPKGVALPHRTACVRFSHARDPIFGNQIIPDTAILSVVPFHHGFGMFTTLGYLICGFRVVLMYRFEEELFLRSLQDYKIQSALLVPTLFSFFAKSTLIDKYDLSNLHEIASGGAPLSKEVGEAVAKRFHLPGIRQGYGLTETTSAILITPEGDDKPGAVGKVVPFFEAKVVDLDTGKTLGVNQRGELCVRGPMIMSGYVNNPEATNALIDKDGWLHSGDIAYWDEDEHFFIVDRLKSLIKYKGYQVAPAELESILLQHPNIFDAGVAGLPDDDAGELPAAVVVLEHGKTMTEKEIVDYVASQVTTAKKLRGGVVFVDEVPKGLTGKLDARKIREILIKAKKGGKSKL
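Purified P. pyralis luciferase (10nM final) with 10uM D-luciferin and 10uM ATP (Km levels) in 50mM Tris acetate pH 7.5, 10mM Mg acetate, 0.01% Tween-20, 0.05% BSA; qHTS 6-point titration, ~60 µM downward; luminescence read.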
Active calls of the source: *; ? = inconclusive; / = not tested or not shown; [ ] = dose if it differs, or a comment. Calls come from the whole dose curve; as a rule, active = well fitted curve in the direction sought with a large enough effect; inconclusive = small, poorly fitted or top-dose-only effect, or another doubt; inactive = no such curve, though single readings can be large; an effect the other way counts as inactive or inconclusive. Potency is the fitted concentration of half-maximal effect.

SMILES	Rab9 promoter act	NPC1 promoter act	ELG1 genotoxic	SMN2 splice enh	KinaseGlo FLuc	FLuc modulator
O=C1C(C2=NC(C(=O)O)C3C(=O)N(c4ccc(Cl)cc4)C(=O)C23)=C(O)c2ccccc21 (stereo unspecified)	10%	-4%	3%	-3%	-12%	6.7µM*
COC(=O)Cc1c(C)c2ccc(OC(=O)c3ccccc3)cc2oc1=O	0%	-3%	0%	15%	-9%	15µM*
O=C(O)c1ccc2c(c1)C(=O)/C(=C/c1ccccc1)C2=O	-4%	-3%	-2%	6%	-5%	?
COc1ccccc1NC(=O)N1CCN(c2nnc(C)c3c(C)n(-c4ccccc4)nc23)CC1	/	/	/	/	/	-3%
COc1cccc(NC(=O)CSc2nc(=O)[nH]c3c2CCCC3)c1	/	/	/	/	/	-9%
COCCn1c(=O)[nH]c2cc(C(=O)Nc3cc(OC)c(OC)c(OC)c3)ccc2c1=O	3%	-3%	-25%	/	/	0%
Cc1ccc(-n2ncc3c(NC4CCCCC4)ncnc32)cc1Cl	/	/	/	/	/	1.1µM*
Nc1nc2sc3c(c2cc1C(=O)N1CCOCC1)CCCC3	10%	8%	3%	4%	-3%	17µM*
CCCn1nc2cc(C(=O)NCCc3cccs3)ccc2c1OCC	?	?	15%	16µM*	4%	?
CCc1ccc(S(=O)(=O)Nc2ccc3oc(C)c(C(=O)OCCOC)c3c2)cc1	/	/	/	-13%	/	?
CC(C)C(C(=O)O)N1C(=O)/C(=C/c2cccn2C)SC1=S (stereo unspecified)	3%	1%	2%	-6%	-3%	21µM*
COc1cccc(/C=C(\C#N)C(=O)Nc2ccc(NC(C)=O)cc2)c1OC	/	/	/	/	/	-4%
CC(C)CCNC(=O)C(=O)Nc1c2c(nn1-c1ccccc1)CS(=O)(=O)C2	/	/	/	/	/	0%
Cc1nn(-c2ccccc2)c(Cl)c1/C=N/Nc1ccc(S(=O)(=O)Nc2ccccc2C(=O)O)cc1[N+](=O)[O-]	-6%	0%	0%	11%	-4%	4%
CC(C)CN(CC(C)C)c1nc(-c2ccc(Cl)cc2)nc2ccccc12	/	/	/	2%	/	-1%
CC1CCc2nc(NC(=O)Nc3ccc4c(c3)OCO4)sc2C1 (stereo unspecified)	2.5µM*	3.2µM*	?	/	/	1.3µM*
O=c1c2ccccc2nc2sc(Nc3ccc(F)cc3)nn12	?	2µM*	10µM*	/	/	?
O=C(Nc1ccc2oc(-c3ccncc3)nc2c1)c1ccccc1F	23%	28%	3%	-38%	-6%	?
Cc1ccc(C(=O)Nc2ccc(C(=O)/C=C/c3cccs3)cc2)cc1	?	?	-3%	-8%	-1%	12µM*
COc1ccc(-c2noc(COc3cc(C)c(Br)c(C)c3)n2)cc1OC	/	/	/	-4%	/	-1%
Cc1cc(C(=O)N2CCC(CO)(Cc3cccc(C(F)(F)F)c3)CC2)n[nH]1	-1%	0%	-3%	/	/	-1%
O=c1oc2ccccc2cc1-c1cn2cc(Cc3ccc(Cl)cc3)sc2n1	/	/	/	-2%	/	-1%
O=C1C(Cl)=C(N2CCCCC2)C(=O)C(Cl)=C1c1cnc(N2CCCCC2)s1	-30%	-28%	-4%	-67%	-21%	9.5µM*
CCc1cccc(CC)c1-n1nnc2c(sc3nc(C)cc(C)c32)c1=O	/	/	/	-5%	/	-9%
NC(=S)N/N=C/c1ccccc1O	-6%	2%	-5%	/	/	2%
